# From PubChem BioAssay AID588466 (NMMLSC, 2011)
# Values joined by “and” are separate entries in the source; they are usually repeats but may differ in a detail not shown here. Equal entries are not always repeated. Out of some 2,100 compounds screened, about 30 (1%) were called active.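 How the source made its calls: active means compounds whose mean binding response over two repeats is below 75% of the DMSO control; inactive means the rest.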 Only a sample is shown.
# Molecular target: Desmoglein-3 (Homo sapiens) (UniProt P32926)
# Assay: inhibitors of anti-DSG3 scFv binding to DSG3, confirmation, biochemical, cherry pick 1, bead-based, flow cytometry (AID 588466);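 further: 100% = 2% DMSO vehicle and 0% = excess soluble DSG3 blocking control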
# Conditions: Protein G beads with DSG3, scFv-GFP binding, at 10 µM, hits give low values
# Sequence of Desmoglein-3 (Homo sapiens) (P32926 whole entry, looked up): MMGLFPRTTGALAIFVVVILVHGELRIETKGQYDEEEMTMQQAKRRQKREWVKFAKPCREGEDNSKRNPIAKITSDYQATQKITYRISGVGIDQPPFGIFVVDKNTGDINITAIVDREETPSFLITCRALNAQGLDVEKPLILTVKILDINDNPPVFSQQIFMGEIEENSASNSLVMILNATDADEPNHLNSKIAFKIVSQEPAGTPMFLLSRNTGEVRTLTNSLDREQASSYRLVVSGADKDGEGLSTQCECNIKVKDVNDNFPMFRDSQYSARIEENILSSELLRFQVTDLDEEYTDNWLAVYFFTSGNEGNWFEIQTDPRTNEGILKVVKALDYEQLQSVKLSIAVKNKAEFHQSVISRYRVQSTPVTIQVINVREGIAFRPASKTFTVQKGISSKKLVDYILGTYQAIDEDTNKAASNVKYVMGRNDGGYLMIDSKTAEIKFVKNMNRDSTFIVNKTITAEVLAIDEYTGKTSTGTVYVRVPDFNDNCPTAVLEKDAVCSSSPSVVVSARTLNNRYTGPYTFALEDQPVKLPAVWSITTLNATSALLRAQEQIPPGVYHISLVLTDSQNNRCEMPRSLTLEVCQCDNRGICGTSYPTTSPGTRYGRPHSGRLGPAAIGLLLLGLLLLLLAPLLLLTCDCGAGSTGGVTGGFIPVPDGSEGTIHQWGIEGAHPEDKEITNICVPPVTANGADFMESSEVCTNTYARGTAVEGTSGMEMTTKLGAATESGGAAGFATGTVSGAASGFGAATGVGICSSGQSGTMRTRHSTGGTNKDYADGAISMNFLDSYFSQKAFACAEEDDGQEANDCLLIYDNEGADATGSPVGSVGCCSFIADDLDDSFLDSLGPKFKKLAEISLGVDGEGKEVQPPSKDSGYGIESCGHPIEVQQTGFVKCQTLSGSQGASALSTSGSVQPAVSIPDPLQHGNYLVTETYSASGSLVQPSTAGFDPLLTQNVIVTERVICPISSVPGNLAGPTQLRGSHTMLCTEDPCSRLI
row,Structure (SMILES),binding response (% of DMSO)
1,Cc1ccc(-n2nc3c(c2NC(=O)c2ccc(Br)o2)CSC3)c(C)c1,95.6% (inactive)
2,O=C(NCc1ccccc1)C1CCN(S(=O)(=O)c2cccc3cccnc23)CC1,109% (inactive) and 103% (inactive)
3,COc1ccc(OC)c(NC(=O)NCCc2cccc(Cl)c2)c1,100% (inactive)
4,COc1ccccc1CN(C)C[C@@H]1OCc2cnnn2CCCC(=O)N([C@@H](C)CO)C[C@H]1C,96.2% (inactive)
5,CCN1C(=O)[C@H]2[C@@H](c3ccc(C)cc3)N3C(=O)N(c4ccc(OC)cc4)C(=O)[C@@]3(Cc3ccccc3)[C@H]2C1=O,98.4% (inactive)
6,COc1ccc(S(=O)(=O)N2CCCCCC2)cc1NC(=O)CCNC(=O)c1ccc(Cl)cc1,107% (inactive)
7,O=C1CSC(c2ccncc2)N1Cc1ccco1 (stereo not given),106% (inactive)
8,Cc1cnc(C(=O)N2CCN(S(=O)(=O)c3cc(C(F)(F)F)cc(C(F)(F)F)c3)CC2)cn1,110% (inactive)
9,COc1ccc(-c2cc(=O)oc3cc(OCC(=O)Nc4ccccn4)ccc23)cc1,88.2% (inactive)
10,O=C(CSc1n[nH]c(-c2ccco2)n1)Nc1ccccc1Cl,101% (inactive)
11,COc1ccc(Br)c(C(=O)Nc2cccc(S(=O)(=O)N3CCOCC3)c2)c1,98.5% (inactive)
12,CCOc1ccc2c(c1)C(NC(C)=O)C(=O)N2CCN1CCOCC1 (stereo not given),97.4% (inactive)
13,COc1ccc(S(=O)(=O)N2CCCCCC2)cc1N,100% (inactive)
14,COc1ccc(NC(=O)c2cc(-c3ccco3)nc3ccccc23)cc1,74.5% (inactive)
15,CSc1nc2ccc(NC(=O)c3cccs3)cc2s1,102% (inactive)
16,O=C(Oc1cccc(C(=S)N2CCOCC2)c1)c1ccccc1,94.4% (inactive)
17,CCn1nc(C(=O)OCc2c(C)noc2C)c2ccccc2c1=O,104% (inactive)
18,CN1CCN(Cc2nc3ccccc3c(=O)n2Cc2nc(-c3ccc([N+](=O)[O-])cc3)cs2)CC1,103% (inactive)
19,COc1ccc(C(=O)NCc2ccc(C)cc2)cc1S(=O)(=O)N1CCCC1,105% (inactive)
20,CCc1ccc(Cn2nnc(C(=O)Nc3ccc(OC)cc3OC)c2N)cc1,96.2% (inactive)
21,COc1cc(CN2CCC(n3nccc3NC(=O)C3CC3)CC2)cc(OC)c1,104% (inactive)
22,CSCCC(NC(=O)C1CCC(C)CC1)C(=O)OCC(=O)c1ccc(Cl)cc1 (stereo not given),107% (inactive)
23,Cc1ccc(NS(=O)(=O)c2ccc3c(c2)n(C)c(=O)n3C)cc1,100% (inactive)

row,Structure (SMILES),binding response (% of DMSO)
1,CCOC(=O)CSc1nc2sc(C)c(C)c2c(=O)n1N,104% (inactive)
2,Cc1ccc(NC(=O)COc2ccc3c(c2)OCO3)c(Cl)c1,98.1% (inactive)
3,CC1C(=O)N2CCCc3cc(S(=O)(=O)N4CCC(C(N)=O)CC4)cc1c32 (stereo not given),104% (inactive)
4,C=CCNc1nc(-c2cccc(OC)c2O)nc2ccccc12,92.4% (inactive)
5,Fc1ccc2nc(C3CCCCN3Cc3nc(CC4CC4)no3)[nH]c2c1 (stereo not given),102% (inactive)
6,Cc1nc2scc(C)n2c(=O)c1S(=O)(=O)NCc1ccc(F)cc1,107% (inactive)
7,COc1ccc2cc(C(=O)COC(=O)COc3ccc4c(C)cc(=O)oc4c3)ccc2c1,91.2% (inactive)
8,O=C(COc1ccccc1Cl)NCCNC(=O)c1ccccn1,101% (inactive)
9,CCN(CC)CCn1c2c(c(SCC(=O)Nc3ccc(C)c(F)c3)nc1=O)CCC2,103% (inactive)
10,Cc1cc2ccccc2n1CCNC(=O)c1ccc(S(=O)(=O)N2CCCCC2)cc1,94.7% (inactive)
11,Cc1nnc(NC(=O)c2ccc(-c3ccc(Cl)cc3)o2)s1,104% (inactive)
12,Nc1cccc(C(=O)c2ccccc2C(=O)O)c1,98.2% (inactive)
13,CCOC(=O)c1cc(-c2ccc(/C=C3/C(=O)N(c4ccc(C(=O)O)cc4)N=C3C)o2)ccc1Cl,54.4% (active)
14,CC(=O)c1cc2c(cc1NC(=O)c1ccc(Cl)cc1)OCCO2,87.5% (inactive)
15,C[C@H](CO)N1C[C@H](C)[C@@H](CN(C)Cc2ccc(-c3ccccc3)cc2)Oc2c(NS(=O)(=O)c3cn(C)cn3)cccc2C1=O,98.2% (inactive)
16,CC1=C(C(N)=O)C(c2cccnc2)n2nc(SCc3ccccc3Cl)nc2N1 (stereo not given),103% (inactive)
17,COc1ccc(CCN2CC(C(=O)OCC(=O)NC(Cc3ccccc3)C(C)=O)CC2=O)cc1OC (stereo not given),102% (inactive)
18,COc1ccc(NC(=O)CCCC(=O)c2ccccc2)cc1,103% (inactive)
19,CCOC(=O)CSc1nnc(-c2ccccc2NC(=O)c2ccccc2)o1,95% (inactive)
20,O=C(CSc1nnc(CNC(=O)c2ccc(F)cc2)o1)Nc1nccs1,99.5% (inactive)
21,CC(C)[C@H](NC(=O)N1c2ccccc2NC(=O)[C@@H]1C(C)C)C(=O)N[C@@H](Cc1c[nH]c2ccccc12)C(=O)O,105% (inactive)
22,N#Cc1c(-c2ccc(F)cc2)cc(-c2ccccc2)nc1SCC(=O)NCC(=O)O,99.8% (inactive)
23,COc1ccc(NC(=O)CN(C)Cc2cccs2)cc1Cl,105% (inactive)

row,Structure (SMILES),binding response (% of DMSO)
1,Cc1cc2oc(=O)cc(-c3ccccc3)c2c(C)c1-c1ccc(F)c(Cl)c1,105% (inactive)
2,CCN(CC)CC(=O)NN=C(c1ccccc1)c1ccccc1,100% (inactive)
3,COc1ccc(NC(=O)Cn2nnc(C(=O)NCc3ccccc3)c2N)cc1Cl,76.4% (inactive)
4,Cc1cnc(NS(=O)(=O)c2ccccc2)c(C)n1,98.8% (inactive)
5,CCCCCC(=O)N1C[C@@H](O)[C@H](n2cc(-c3ccc(F)cc3)nn2)C[C@@H]1c1ccc(OC)cc1,99.7% (inactive)
6,O=C(Nc1nc(-c2ccccc2)c(-c2ccccc2)s1)c1ccc(S(=O)(=O)N2CCCCC2)cc1,96.3% (inactive)
7,CC(C)Oc1ccc(C(=O)Nc2ccc(NC(=O)c3ccco3)c(Cl)c2)cc1,100% (inactive)
8,Cc1ccc(Sc2ncccc2COC(=O)Nc2c(C)cccc2C)cc1,96.3% (inactive)
9,CCOc1ccccc1NS(=O)(=O)c1ccc2[nH]c(=O)[nH]c2c1,89.3% (inactive)
10,CSc1ccccc1OCc1cc(C(=O)N2CCN(Cc3nccn3C)CC2)no1,106% (inactive)
11,CN(c1ccccc1)S(=O)(=O)c1cccc(NC(=O)C2=NNC(=O)CC2)c1,98.4% (inactive)
12,S=C(NCCCN1CCOCC1)N1CCN(c2cccc(Cl)c2)CC1,100% (inactive)
13,CN(C)c1nc(N)ncc1-c1ccc(Oc2ccccc2)cc1,83.8% (inactive)
14,O=C1c2ccc(-c3ccc(F)cc3OCc3ccccc3)cc2S(=O)(=O)c2cccc(C(=O)N3CCN(c4ncc(Br)cn4)CC3)c21,84.2% (inactive)
15,COc1cccc(C(=O)NCCn2ccc3ccccc32)c1,112% (inactive)
16,Cc1ccsc1-c1nc(-c2ccccc2)c(-c2ccccc2)[nH]1,77.9% (inactive)
17,CCOc1cc(S(=O)(=O)Nc2ccc(Cl)cn2)ccc1F,112% (inactive)
18,Cc1ccc(NS(=O)(=O)c2c(C)[nH]c(C)c2C(=O)N2CCCCC2)c(Br)c1,101% (inactive)
19,COc1ccc(C(=O)Nn2c(C)nc3ccccc3c2=O)cc1Br,98% (inactive)
20,COc1ccc(NC(=O)c2cc(-c3ccc(C)o3)nc3ccccc23)cc1OC,103% (inactive)
21,CCOc1ccc(NC(=O)c2nc(SCC)ncc2Cl)cc1,101% (inactive)
22,Cc1ccc(C)c(N2CCN(C(=O)Cc3cn(C)c4ccccc34)CC2)c1,104% (inactive)
23,CC(=O)N1C(=O)/C(=C2\SC(=S)N(c3c(C)n(C)n(-c4ccccc4)c3=O)C2=O)c2ccccc21,87.6% (inactive)

row,Structure (SMILES),binding response (% of DMSO)
1,CCOC(=O)c1ccc(-c2nnc(-c3ccc(Cl)cc3Cl)o2)cc1,100% (inactive)
2,CCOc1c(Br)cc(C(=O)Nc2cccc(S(=O)(=O)N3CCOCC3)c2)cc1OC,102% (inactive)
3,COc1ccc(C(=O)NCc2nnc(SCC(=O)N3CCc4ccccc43)n2C2CCCCC2)cc1,91% (inactive)
4,COc1ccc(S(=O)(=O)N2CCN(CC(=O)Nc3cc(Cl)ccc3Cl)CC2)cc1,95% (inactive)
5,COc1ccc(-c2nc(C#N)c(NCc3ccccc3Cl)o2)cc1,89.4% (inactive)
6,COc1ccc(-c2ccc(-c3nc4c(c(=O)[nH]c(=O)n4Cc4ccccc4)n3C)o2)c([N+](=O)[O-])c1,87.1% (inactive)
7,O=C(c1cc(S(=O)(=O)N2CCOCC2)ccc1F)N1CCCc2ccccc21,104% (inactive)
8,COC(=O)c1oc2ccc(Cl)cc2c1NC(C)=O,100% (inactive)
9,Clc1ccc(-[n+]2c(-c3cccc(Br)c3)[nH]c3nc4ccccc4nc32)cc1,90.4% (inactive)
10,CCOC(=O)c1sc(NC(=O)C(CC)Sc2nccn2C)nc1C (stereo not given),105% (inactive)
11,CCN(CC(=O)Nc1ccc(S(=O)(=O)N2CCCCC2)cc1)Cc1ccccc1,98% (inactive)
12,CSCC[C@H](NC(=O)C1CCN(S(=O)(=O)c2ccc(C)cc2)CC1)C(=O)NCc1ccco1,106% (inactive)
13,O=C(Nc1ccc(NS(=O)(=O)c2ccccc2)cc1)c1ccc(Cl)cc1,49.9% (inactive)
14,O=S(=O)(NCCOc1ccccc1F)c1ccc(Cl)cc1F,102% (inactive)
15,COc1ccc(-c2cn3c(C)c(C(=O)NC(C)C)sc3n2)cc1,95.9% (inactive)
16,CC(C)CNC(=O)c1ccccc1NC(=O)CN(c1ccccc1)S(=O)(=O)N(C)C,102% (inactive)
17,CCOC(=O)c1c(S(=O)(=O)NCC(C)c2ccccc2)c(C)n(C)c1C (stereo not given),97.9% (inactive)
18,CCc1nnc(NC(=O)CCC(=O)NCc2ccccc2Cl)s1,97.5% (inactive)
19,O=C(NCCCN1CCOCC1)c1cc2nc(-c3ccco3)cc(C(F)(F)F)n2n1,101% (inactive)
20,CCOC(=O)C1=C(O)/C(=C/c2ccc(-c3ccccc3C(=O)O)o2)SC1=Nc1ccc(C)cc1,108% (inactive)
21,Cc1ccc(NS(=O)(=O)c2ccc3c(c2)oc(=O)n3C)cc1F,99.5% (inactive)
